Out of some 320,000 compounds screened, about 1,900 (0.59%) were called active. Cut-off read from the data, not from the text of the source: active = inhibition mostly above about 10% (no sharp cut-off); inactive = mostly below about 6.7%. The list comes from a sample in which actives are over-represented; it also holds similar structures and randomly drawn compounds.

For this test, the target named is Protein LANA1 (Human herpesvirus 8 type P (isolate GK18)) (UniProt Q9QR71). In words: blockers of LANA interaction with H2A/H2B – biochemical, FP readout, HTS, primary screen (AID 2629). As to conditions: cell-free LANA-H2A/H2B peptide, fluorescence polarization, stronger effect = higher value, concentration not given here. A general note: In fluorescence polarisation assays a small probe gives low polarisation when free and higher when bound to something large.
Chain of Protein LANA1 (Human herpesvirus 8 type P (isolate GK18)) (Q9QR71 whole entry, looked up): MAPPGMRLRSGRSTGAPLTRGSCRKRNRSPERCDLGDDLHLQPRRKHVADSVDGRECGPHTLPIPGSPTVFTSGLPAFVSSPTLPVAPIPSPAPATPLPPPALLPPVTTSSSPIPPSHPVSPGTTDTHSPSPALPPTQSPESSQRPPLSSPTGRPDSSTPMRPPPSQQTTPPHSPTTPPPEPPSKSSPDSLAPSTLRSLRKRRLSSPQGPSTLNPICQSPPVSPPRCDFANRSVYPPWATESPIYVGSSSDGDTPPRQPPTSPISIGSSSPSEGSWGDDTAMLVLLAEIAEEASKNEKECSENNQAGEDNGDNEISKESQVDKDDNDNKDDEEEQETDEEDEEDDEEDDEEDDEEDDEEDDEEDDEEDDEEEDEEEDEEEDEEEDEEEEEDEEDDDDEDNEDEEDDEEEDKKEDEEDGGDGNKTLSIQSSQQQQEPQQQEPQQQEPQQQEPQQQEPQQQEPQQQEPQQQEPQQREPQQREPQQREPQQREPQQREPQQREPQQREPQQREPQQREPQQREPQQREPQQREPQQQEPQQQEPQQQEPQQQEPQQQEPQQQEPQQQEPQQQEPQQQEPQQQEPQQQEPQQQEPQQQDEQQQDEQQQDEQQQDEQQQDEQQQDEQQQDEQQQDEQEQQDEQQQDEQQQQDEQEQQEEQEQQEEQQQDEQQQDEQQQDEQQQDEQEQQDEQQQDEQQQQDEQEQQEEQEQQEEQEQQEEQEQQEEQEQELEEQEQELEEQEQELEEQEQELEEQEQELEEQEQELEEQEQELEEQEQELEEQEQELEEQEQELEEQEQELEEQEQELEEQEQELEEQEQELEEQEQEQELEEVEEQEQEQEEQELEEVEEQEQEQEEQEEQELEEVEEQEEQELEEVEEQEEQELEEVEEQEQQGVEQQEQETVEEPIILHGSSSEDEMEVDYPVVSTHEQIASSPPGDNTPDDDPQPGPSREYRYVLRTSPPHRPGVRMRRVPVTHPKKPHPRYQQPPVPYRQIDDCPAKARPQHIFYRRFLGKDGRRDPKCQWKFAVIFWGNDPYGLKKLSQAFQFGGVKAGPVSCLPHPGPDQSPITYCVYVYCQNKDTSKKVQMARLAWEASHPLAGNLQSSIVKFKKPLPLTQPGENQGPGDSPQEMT
The term inhibition denotes the relative decrease from the control value, in per cent. Take `O=C(CSc1nc2ccccc2c(=O)n1-c1ccc(F)cc1)NC1CC1`: the inhibition was 0.0498% (inactive). In the case of `CCCCN(C)CCCNC(=O)c1cc(-c2cccs2)nc2ccccc12` it was -1.81% (inactive); in that of `CC(C)NC(=O)Nc1cccc2c1O[C@@H](CN(C)S(=O)(=O)c1ccc(F)cc1)[C@@H](C)CN([C@H](C)CO)C2=O`, -0.984% (inactive); in that of `Cc1onc(-c2ccccc2Cl)c1C(=O)N(Cc1ccc(N(C)C)cc1)C(C)C`, 12.7% (active). As for `CCc1ccccc1NC(=O)CN(C)C(=O)c1cc(C2CC2)nn1-c1ccccc1`, the figure is -3.11% (inactive); as for `CN(CC(=O)Nc1ccc(F)c(F)c1F)C(=O)Cn1cnc2c1c(=O)n(C)c(=O)n2C`, 1.35% (inactive); as for `C=CCSc1nc2c(c(=O)[nH]c(=O)n2C)n1Cc1ccccc1`, -0.531% (inactive). As for `Cc1cccc(NS(=O)(=O)c2ccc(C)c(C(=O)NCc3cccnc3)c2)c1`, the figure is -4.62% (inactive). As for `CSCC(NS(=O)(=O)c1ccc(C)cc1)C(=O)O` (stereo not given), the inhibition is 4.08% (inactive).

`CC(C(=O)N1CCc2ccccc21)N(C)CC(=O)Nc1ccc(F)cc1` (stereo not given): the inhibition was 4.45% (inactive). Take `CN(C)S(=O)(=O)c1ccc(NC(=O)COC(=O)c2n[nH]c3ccccc23)cc1`: the inhibition was 15.3% (active). As for `Nc1ccn(CC(=O)N2CCN(c3ccccn3)CC2)c(=O)n1`, the inhibition is 0.94% (inactive). For the molecule `O=C(NCCCN1CCOCC1)c1ccc2c(c1)N(Cc1cccc(F)c1)C(=O)c1ccccc1S2`, the inhibition is -7.56% (inactive). Turning to `Cc1ccc(NS(=O)(=O)c2ccc(C(C)C)cc2)cc1S(=O)(=O)N1CCOCC1`, the inhibition is -10.5% (inactive). In the case of `COC(=O)[C@H](C(C)C)n1c(C)c(C(C)=O)c(C(C)=O)c1C` it was -3.34% (inactive). As for `NC(=O)CN1CCCC1c1ccc2c(c1)OCCO2` (stereo not given), the figure is 2.74% (inactive).

For `CCOc1ccc(NC(=O)CN(C)C(=O)c2c(C)noc2C)cc1OCC`, the inhibition is -1.42% (inactive). As for `Brc1ccc(C2=CC(c3ccco3)n3ncnc3N2)cc1` (stereo not given), the figure is 35% (active); as for `CCCCNc1nc2c(c(=O)[nH]c(=O)n2C)n1CCOc1ccccc1`, -0.364% (inactive). Turning to `COc1ccc(C)cc1NC(=O)CNCc1cccs1`, the inhibition is 0.209% (inactive).

`CC(C)C(=O)NC(NC(=S)NC1CCS(=O)(=O)C1)C(Cl)(Cl)Cl` (stereo not given): the inhibition is 5.16% (inactive). In the case of `COc1ccc(-c2onc3ccc(C(C)=O)cc23)cc1` it was 26.3% (active); in that of `CCC(C)NC(=O)CSC1=Nc2ccccc2C2=NC(CCC(=O)NCc3ccco3)C(=O)N12` (stereo not given), 4.12% (inactive). In the case of `Cc1cccc(C2c3[nH]c4ccccc4c3CCN2C(=O)c2cc(-c3cccn3C)n[nH]2)n1` (stereo not given) it was 1.43% (inactive); in that of `CCN1C(=O)C(=O)N(CC(=O)Nc2cc(C)ccc2C)C1=O`, 65.4% (active). Consider `COCCCNC(=O)Cc1ccc(-n2c(C)nc3cccnc32)cc1`, for which the inhibition is -0.715% (inactive). Consider `NC(N)=N/N=C/c1ccc(OCc2ccc(Cl)cc2Cl)cc1`, for which the inhibition was 0.216% (inactive). As to `COc1ccc([N+](=O)[O-])cc1N(CC(O)CN(CC(C)C)CC(C)C)S(=O)(=O)c1ccc(C)cc1` (stereo not given), the inhibition was 1.46% (inactive).

On to `O=C1C2(c3ccccc3)CN(CCCO)CC1(c1ccccc1)CN(CCCO)C2`, for which the inhibition is 1.07% (inactive). As for `O=C(CN1CCN(c2ncccn2)CC1)Nc1ccccc1C(F)(F)F`, the inhibition was 0.982% (inactive).

Regarding `CCOc1c2ccc(C(=O)NCc3ccc4c(c3)OCO4)cc2nn1C`, the inhibition was 19.6% (active). In the case of `CCCn1nc(Oc2nc(NC(C)C)nc(N(C)C)n2)ccc1=O` it was -2.39% (inactive); in that of `Cc1nnc(NC2=NCCCCC2)o1`, 4.02% (inactive); in that of `O=C(Nc1cccc(F)c1)NC1CCCCCCC1`, 0.578% (inactive). In the case of `O=C(CN1C(=O)NC2(CCCC2)C1=O)Nc1cc(C(F)(F)F)ccc1N1CCOCC1` it was -2.08% (inactive); in that of `CCOc1ccc(CCNC(=O)COC(=O)c2c(OC)cccc2OC)cc1OCC`, 1.41% (inactive); in that of `CCOC(=O)c1[nH]c2ccc(OC)cc2c1NC(=O)CCN1CCN(Cc2ccccc2)CC1`, 38.6% (active). As for `O=c1[nH]n2c(=O)c3c([nH]c2c1N=Nc1ccccc1)CCC3`, the figure is -4.38% (inactive).

For `COc1ccc(CNC(=O)C2CCC(CNc3c(N4CCOCC4)c(=O)c3=O)CC2)cc1` (stereo not given), the inhibition is -0.686% (inactive).

With `COc1ccc(OCC(=O)Nc2cc(C)c(Cl)cc2OC)c([N+](=O)[O-])c1`, the inhibition was 3% (inactive). On to `CCSC1=NCCN1C(=O)c1ccc(S(=O)(=O)N(CC)CC)cc1`, for which the inhibition is 10.9% (inactive). Consider `COc1ccc(C(=O)NCCn2nc(C)cc2C)cc1OC1CCN(C(C)=O)CC1`, for which the inhibition is 0.74% (inactive). As for `Cc1cccc(NS(=O)(=O)c2ccc(C)c(C(=O)NCC(c3ccccc3)N(C)C)c2)c1` (stereo not given), the figure is 70.5% (active); as for `NC(=O)C[n+]1cccc(C(N)=O)c1`, -3.37% (inactive); as for `O=C(NCCCN1CCCCC1)C1CC(=O)N(CCc2ccccc2)C1` (stereo not given), 15% (active). As for `COc1ccc(C2C(C(C)=O)=C(O)C(=O)N2Cc2cccnc2)cc1` (stereo not given), the figure is 0.519% (inactive). As for `CCC1=C(OC(=O)N(CC)CC)N2C(=O)OC(=NCCc3c[nH]c4ccccc34)[C@]2(C)[C@H]2C1=CC[C@H]1C(=O)N(CC)C(=O)[C@H]12`, the figure is 1.67% (inactive). Consider `CCOCCCn1c(SCC(=O)Nc2cc(OC)ccc2OC)nc2ccccc2c1=O`, for which the inhibition was 3.49% (inactive). As for `Cc1ccnc(NC(=O)c2ccc(Cl)c([N+](=O)[O-])c2)c1`, the figure is 21.7% (active). In the case of `CC1CCN(CCCn2c(SCC(=O)NC3CCCC3)nc3ccccc3c2=O)CC1` it was 2.87% (inactive); in that of `O=C1C=CC(=O)N1c1ccc(N2CCCCC2)cc1`, 6.75% (active); in that of `COc1ccc(OCCn2ccnc2C)cc1`, -0.22% (inactive). Regarding `CC(=O)COc1ccc2c(-c3ccccc3)cc(=O)oc2c1`, the inhibition is 4.47% (inactive). In the case of `CC(C)(C)C(=O)c1cnc(Nc2ccccc2)s1` it was 54.4% (active). As for `Cc1ccc(C(=O)COC(=O)CCN2C(=O)C3C4CCC(C4)C3C2=O)cc1C` (stereo not given), the inhibition is 0.254% (inactive). On to `C/C(=N/OC(=O)c1ccc(Br)cc1)c1ccc(C)cc1`, for which the inhibition is 4.46% (inactive). Turning to `O=C(Cc1ccc(-c2ccccc2)cc1)NC(c1ccccc1)c1ccccc1`, the inhibition was 3.99% (inactive).

For `COC(=O)c1ccc(CSc2ccc(S(=O)(=O)N3CCCCC3)cn2)cc1`, the inhibition was -0.0946% (inactive). Regarding `COC(=O)C1=C(C)NC2=C(C(=O)c3ccccc32)C1c1ccc(-c2ccc(C(=O)O)cc2)o1` (stereo not given), the inhibition was 3.17% (inactive). For the molecule `CC(=O)n1cc([C@@H]2C=C(C(=O)N3CCN(Cc4ccc5c(c4)OCO5)CC3)O[C@H](OCc3ccc(CO)cc3)C2)c2ccccc21`, the inhibition is 1.33% (inactive). As for `O=S(=O)(Nc1ccccc1N1CCOCC1)c1ccc(Cl)s1`, the figure is 4.05% (inactive). `COC(=O)c1ccc(SCc2ccccc2)nc1`: the inhibition was 60.3% (active). Turning to `COc1ccc(NC(=O)Nc2ccc3c(c2)C(=O)N([C@H](C)CO)C[C@H](C)[C@@H](CN(C)C(=O)Nc2ccc4c(c2)OCO4)O3)cc1`, the inhibition was 1.05% (inactive).

On to `CC(C)Cn1c(N)c(C(=O)COC(=O)CN2C(=O)C3CC=CCC3C2=O)c(=O)n(C)c1=O` (stereo not given), for which the inhibition is -0.106% (inactive). In the case of `COC(=O)c1cnc(Nc2cc(C)ccc2OC)c2ccccc12` it was -2.27% (inactive); in that of `Cc1nn(C)cc1N1C(=O)c2cccc3c(N)ccc(c23)C1=O`, 101% (active). As for `COC(=O)c1ccc(CSc2nncn2C)cc1`, the figure is 5.16% (inactive). As for `O=C(NCCc1ccc(F)cc1)c1ccc2nccnc2c1`, the figure is 7.1% (inactive); as for `Cc1cc(C=O)c(C)n1-c1ccc(NC2CCCCC2)c([N+](=O)[O-])c1`, 5.17% (inactive); as for `O=C(COC(=O)c1n[nH]c2ccccc12)Nc1ccccc1Br`, -3.41% (inactive).

Take `CCN(CC)CCN(C(=O)c1cccc([N+](=O)[O-])c1)c1nc2ccc(OC)cc2s1`: the inhibition is 10.8% (active).

`Oc1ccc(-c2onc3ccc(Cl)cc23)cc1`: the inhibition is 3.12% (inactive). For the molecule `Cc1cc(C)c(C)c(S(=O)(=O)N[C@@H](C)C(=O)OC(C)C(=O)NC(N)=O)c1C` (stereo not given in full), the inhibition was 0.241% (inactive). For the molecule `CCNC(=S)N(CCN(CC)CC)Cc1cc2cc3c(cc2[nH]c1=O)OCCO3`, the inhibition is -5.92% (inactive). As for `CCCCc1cc2c(s1)CCCC/C2=N/O`, the figure is -0.97% (inactive); as for `COc1cccc(NC(=O)CN(C)C(=O)c2cc(C3CC3)nn2-c2ccccc2)c1`, 559% [above what the read-out allows, likely interference] (active); as for `COc1ccc(CCc2nnc(CCC(=O)NCc3cnn(-c4ccccc4C)c3)o2)cc1`, 16.6% (inactive). In the case of `COc1cc(C(=O)Nc2ncccc2C)ccc1OCC(=O)N1CCOCC1` it was -0.868% (inactive). For `O=C(CN1CCCCCC1)Nc1ccc(S(=O)(=O)N2CCCCC2)cc1`, the inhibition was 7.61% (inactive). In the case of `COc1ccc(C(=O)NC(C)c2nccs2)cc1OC1CCN(C(C)C)CC1` (stereo not given) it was 4.31% (inactive); in that of `CC1Cc2ccccc2N1C(=O)CSc1nnc(-c2ccc(S(=O)(=O)N3CCCC3)cc2)n1C` (stereo not given), 14.5% (active); in that of `O=C(Nc1ccc(Br)cc1)C1CCC(=O)N1Cc1ccccc1Cl` (stereo not given), 1.59% (inactive). As for `CCN(CC)CCCNC(=S)N(CCO)Cc1cc2cc3c(cc2[nH]c1=O)OCO3`, the figure is -0.647% (inactive); as for `CCOC(=O)C1(O)CC(C)=NN1C(=O)c1cccc(Br)c1` (stereo not given), 1.92% (inactive).

Consider `CCN(CC)CCOc1ccc2c(c1)C(=NNC(=O)c1ccccn1)c1cc(OCCN(CC)CC)ccc1-2`, for which the inhibition was -1.56% (inactive).

For the molecule `Cc1ccc(C2NC(C(=O)O)CS2)cc1` (stereo not given), the inhibition was 1.22% (inactive).

Turning to `O=S(=O)(NC1CC1)c1ccc2c3c(cccc13)CC2`, the inhibition is -8.67% (inactive). As for `CC(C)Oc1ccc(Oc2ccc(C(F)(F)F)cn2)cc1`, the figure is 0.437% (inactive); as for `Cc1ccc2c(c1)N(C(=O)CCC(=O)NCc1cccnc1)CCO2`, -4.82% (inactive); as for `NC(=O)COC(=O)c1sc2cc(F)ccc2c1Cl`, 0.759% (inactive).

Values taken from PubChem BioAssay AID2629 (Broad Institute, 2010).
